Several values for one entry are separate records, joined by “and”; a condition that tells them apart may be missing. Equal values may be shown once. Results filed as inconclusive are left out. Activity calls are given as the source filed them.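 The calls were made as follows, unless noted: active = normalized viability below 100% at a tested concentration; inactive = the rest.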
Assays:
[1] = viability loss in pontine glioma line – cell-based, SU-DIPG-XVII, MIPE5.0, CellTiter-Glo, qHTS, dose response (AID 1347060; cut-off not given, nearly all actives have AC50 up to about 26 µM;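 as to AC50: cells exposed to compound for 48 hours before viability readout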); conditions: CellTiter-Glo ATP luminescence
[2] = viability loss in pontine glioma line – cell-based, JHH-DIPG-1, MIPE4.0, CellTiter-Glo, qHTS, dose response (AID 1347062; cut-off not given, nearly all actives have AC50 up to about 27 µM;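 as to AC50: cells exposed to compound for two days before readout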); conditions: JHH-DIPG-1 viability, CellTiter-Glo ATP luminescence
[3] = viability loss in pontine glioma line – cell-based, SU-DIPG-IV, MIPE4.0, CellTiter-Glo, qHTS, dose response (AID 1347063; cut-off not given, nearly all actives have AC50 up to about 30 µM;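 also: compound exposure lasted 48 hours before the viability readout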); conditions: CellTiter-Glo ATP luminescence
[4] = viability loss in pontine glioma line – cell-based, SU-DIPG-XXV, MIPE5.0, CellTiter-Glo, qHTS, dose response (AID 1347065; cut-off not given, nearly all actives have AC50 up to about 26 µM;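 also: cells exposed to compound for 48 hours before ATP readout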); conditions: CellTiter-Glo ATP luminescence
[5] = growth inhibition of DIPG cells – cell-based, MIPE5.0 library, qHTS (AID 1347068; cut-off not given, nearly all actives have IC50 up to about 30 µM;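 as to IC50: cells exposed to compound for 48 hours before viability readout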); conditions: SU-DIPG-XXV viability
[6] = growth inhibition of DIPG cells – cell-based, MIPE4.0 library, CellTiter-Glo luminescence, qHTS (AID 1347066; cut-off not given, nearly all actives have AC50 up to about 30 µM;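 also: cells exposed to compound for 48 hours before readout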); conditions: SU-DIPG-VI viability, CellTiter-Glo ATP luminescence
[7] = JHH-DIPG-1 glioma cell viability, MIPE5.0 library, CellTiter-Glo luminescence, qHTS (AID 1347067; cut-off not given, nearly all actives have AC50 up to about 26 µM;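 also: cells exposed to compound for 48 hours before readout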); conditions: JHH-DIPG-1 glioma viability, CellTiter-Glo ATP luminescence
[8] = viability loss with induced miR-34 in A549 – imaging, A549 dox-inducible miR-34, nuclei and caspase counts, primary screen (AID 1347080;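 active = compounds whose cell count with miR-34 switched on is under 0.7 times the count with it off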); conditions: A549 miR-34 inducible, Hoechst nuclei count, 48 h
[9] = MELAS cybrid and Rieske KO viability enhancers – cell-based, MELAS cybrids, Rieske KO mouse fibroblasts, CellTiter-Glo, primary screen (AID 1508586;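 active = mean z-score across replicates of 1.96 or higher in either the MELAS or the Rieske mutant cell line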;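 also: z relative to plate mean and SD of compound and empty wells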); conditions: low glucose
[10] = viability loss in pontine glioma line – cell-based, SU-DIPG-XIII, MIPE5.0, CellTiter-Glo, qHTS, dose response (AID 1347064; cut-off not given, nearly all actives have AC50 up to about 23 µM); conditions: CellTiter-Glo ATP luminescence
[11] = compounds altering HSF1 focus formation in cells – imaging, Selleck Cancer Library (AID 1347162; in the data active = plate-normalised HSF1 focus index below about 0.46); conditions: human cells, HSF1 nuclear foci imaging, at 10 µM; SSMD: measured here: HSF1 foci SSMD mean; cell count: measured here: cell number; plate-normalised HSF1 focus index: stronger effect = lower value
[12] = drug combination growth inhibition, ovarian cancer – cell-based, oncology-focused library, rucaparib conditional, profiling panel (AID 1508598); conditions: patient-derived ovarian cancer cells, CellTiter-Glo viability, 144 h, stronger effect = lower value
[13] = stronger effect = lower value, cell number ratio, induced over uninduced
[14] = measured here: relative caspase fold change +Dox/-Dox
[15] = measured here: total cells with miR-34 induction, stronger effect = lower value
[16] = measured here: total cells without miR-34 induction
[17] = MELAS cybrid survival, CellTiter-Glo 48 h, stronger effect = higher value
[18] = Rieske KO mouse fibroblast survival, CellTiter-Glo 72 h

C[C@@H]1COC(Nc2ccc3ncnc(Nc4ccc(OCc5nccs5)c(Cl)c4)c3c2)=N1
active: AC50 [1] 20.9 µM | AC50 [2] 18.7 µM | AC50 [3] 16.6 µM | AC50 [4] 20.9 µM | IC50 [5] 23.5 µM

CC(C)c1cnn2c(NCc3ccccc3)cc(NCCCCCCN)nc12
inactive: fold change [8, 13] 0.98 | z-score [9, 17] -0.424
7920: cell count [8, 15]
0.679: fold change [8, 14]
active: AC50 [1] 18.6 µM | AC50 [2] 20.9 µM | AC50 [3] 18.7 µM | AC50 [4] 18.6 µM | AC50 [6] 23.5 µM | AC50 [7] 26.3 µM | IC50 [5] 23.5 µM
8080: cell count [8, 16]
-0.75: z-score [9, 18]

CCCCCCCCCCCC(CC1OC(=O)C1CCCCCC)OC(=O)C(CC(C)C)NC=O (stereo unspecified)
10300 and 7610: cell count [8, 16]
2.53 and 0.818: fold change [8, 14]
-1.74: z-score [9, 18]
inactive: outcome [1] | outcome [2] | outcome [3] | outcome [6] | outcome [7] | outcome [5] | fold change [8, 13] 0.897 and 0.881 | z-score [9, 17] 1.14
9250 and 6710: cell count [8, 15]

CS(=O)(=O)c1ccc(C(=O)Nc2ccc(Cl)c(-c3ccccn3)c2)c(Cl)c1
active: viability ([12]; at 0.000305 µM, OCI-P5x cells, with rucaparib 20 µM, 100% = cells with rucaparib alone) 92.5% | viability ([12]; at 0.00488 µM, OCI-P5x cells, without rucaparib) 97.6% | viability ([12]; at 5 µM, OCI-P5x cells, with rucaparib 20 µM, 100% = cells with rucaparib alone) 97.4% | viability ([12]; at 5 µM, OCI-P5x cells, without rucaparib) 99.8%
2.58: SSMD [11]
inactive: outcome [1] | outcome [2] | outcome [10] | outcome [4] | outcome [6] | outcome [7] | outcome [5] | fold change [8, 13] 0.865 and 0.901 | plate-normalised HSF1 focus index [11] 1.15 | z-score [9, 17] 0.265 and -0.383 | viability ([12]; at 0.000305 µM, OCI-C5x cells, with rucaparib 10 µM, 100% = cells with rucaparib alone) 124% | viability ([12]; at 0.000305 µM, OCI-C5x cells, without rucaparib) 125% | viability ([12]; at 0.000305 µM, OCI-P5x cells, without rucaparib) 106% | viability ([12]; at 0.00122 µM, OCI-C5x cells, with rucaparib 10 µM, 100% = cells with rucaparib alone) 126% | viability ([12]; at 0.00122 µM, OCI-C5x cells, without rucaparib) 125% | viability ([12]; at 0.00122 µM, OCI-P5x cells, with rucaparib 20 µM, 100% = cells with rucaparib alone) 103% | viability ([12]; at 0.00122 µM, OCI-P5x cells, without rucaparib) 102% | viability ([12]; at 0.00488 µM, OCI-C5x cells, with rucaparib 10 µM, 100% = cells with rucaparib alone) 125% | viability ([12]; at 0.00488 µM, OCI-C5x cells, without rucaparib) 124% | viability ([12]; at 0.00488 µM, OCI-P5x cells, with rucaparib 20 µM, 100% = cells with rucaparib alone) 106% | viability ([12]; at 0.0195 µM, OCI-C5x cells, with rucaparib 10 µM, 100% = cells with rucaparib alone) 115% | viability ([12]; at 0.0195 µM, OCI-C5x cells, without rucaparib) 117% | viability ([12]; at 0.0195 µM, OCI-P5x cells, with rucaparib 20 µM, 100% = cells with rucaparib alone) 107% | viability ([12]; at 0.0195 µM, OCI-P5x cells, without rucaparib) 102% | viability ([12]; at 0.0781 µM, OCI-C5x cells, with rucaparib 10 µM, 100% = cells with rucaparib alone) 123% | viability ([12]; at 0.0781 µM, OCI-C5x cells, without rucaparib) 116% | viability ([12]; at 0.0781 µM, OCI-P5x cells, with rucaparib 20 µM, 100% = cells with rucaparib alone) 106% | viability ([12]; at 0.0781 µM, OCI-P5x cells, without rucaparib) 103% | viability ([12]; at 0.313 µM, OCI-C5x cells, with rucaparib 10 µM, 100% = cells with rucaparib alone) 125% | viability ([12]; at 0.313 µM, OCI-C5x cells, without rucaparib) 127% | viability ([12]; at 0.313 µM, OCI-P5x cells, with rucaparib 20 µM, 100% = cells with rucaparib alone) 108% | viability ([12]; at 0.313 µM, OCI-P5x cells, without rucaparib) 104% | viability ([12]; at 1.25 µM, OCI-C5x cells, with rucaparib 10 µM, 100% = cells with rucaparib alone) 133% | viability ([12]; at 1.25 µM, OCI-C5x cells, without rucaparib) 116% | viability ([12]; at 1.25 µM, OCI-P5x cells, with rucaparib 20 µM, 100% = cells with rucaparib alone) 108% | viability ([12]; at 1.25 µM, OCI-P5x cells, without rucaparib) 104% | viability ([12]; at 5 µM, OCI-C5x cells, with rucaparib 10 µM, 100% = cells with rucaparib alone) 158% | viability ([12]; at 5 µM, OCI-C5x cells, without rucaparib) 149%
10200 and 7460: cell count [8, 16]
0.641 and 0.534: z-score [9, 18]
0.712 and 0.902: fold change [8, 14]
8790 and 6720: cell count [8, 15]
7240: cell count [11]

CCC(C)SSc1ncc[nH]1 (stereo unspecified)
active: AC50 [1] 14.8 µM | AC50 [2] 23.5 µM | AC50 [4] 11.8 µM | AC50 [6] 26.4 µM

CS(=O)(=O)Oc1ccc2c(NC(N)=O)c(C(=O)c3ccc(Cl)cc3Cl)oc2c1
active: AC50 [2] 2.35 µM
inactive: outcome [1] | outcome [10] | outcome [4] | outcome [7] | outcome [5]

C=CC[N+]1([C@H]2C[C@H]3[C@@H]4CC[C@H]5C[C@H](O)[C@@H](N6CCOCC6)C[C@]5(C)[C@H]4CC[C@]3(C)[C@H]2OC(C)=O)CCCC1
10700: cell count [8, 16]
1.54: fold change [8, 14]
-0.444: z-score [9, 18]
9100: cell count [8, 15]
inactive: outcome [1] | outcome [2] | outcome [10] | outcome [7] | outcome [5] | fold change [8, 13] 0.847 | z-score [9, 17] 0.124

CN(C(Cc1ccc(OS(=O)(=O)c2cccc3cnccc23)cc1)C(=O)N1CCN(c2ccccc2)CC1)S(=O)(=O)c1cccc2cnccc12 (stereo unspecified)
1.12 and 0.338: fold change [8, 14]
-1.42: z-score [9, 18]
4980 and 6920: cell count [8, 16]
4410 and 6540: cell count [8, 15]
inactive: outcome [1] | outcome [2] | outcome [10] | outcome [6] | outcome [7] | outcome [5] | fold change [8, 13] 0.886 and 0.945 | z-score [9, 17] -0.441
